# In PubChem BioAssay:
# Calls of active or inactive are those of the source.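 The calls were made as follows, unless noted: active = mean inhibition over 43.08%, the solvent-only control mean plus 3 SD; inactive = the rest.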
# Biological target: Nuclear receptor coactivator 3 (Homo sapiens) (UniProt Q9Y6Q9)
# Test: SRC3 coactivator transcriptional activity inhibitors, confirmation, cell-based, luminescence, quadruplicate (AID 588792);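 also: 0% = DMSO treated cells and 100% = gossypol at 36 µM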
# Settings: HEK293 GAL4-SRC3 luciferase reporter, at 3.6 µM, active compounds read high
# Chain of Nuclear receptor coactivator 3 (Homo sapiens) (Q9Y6Q9 whole entry, looked up): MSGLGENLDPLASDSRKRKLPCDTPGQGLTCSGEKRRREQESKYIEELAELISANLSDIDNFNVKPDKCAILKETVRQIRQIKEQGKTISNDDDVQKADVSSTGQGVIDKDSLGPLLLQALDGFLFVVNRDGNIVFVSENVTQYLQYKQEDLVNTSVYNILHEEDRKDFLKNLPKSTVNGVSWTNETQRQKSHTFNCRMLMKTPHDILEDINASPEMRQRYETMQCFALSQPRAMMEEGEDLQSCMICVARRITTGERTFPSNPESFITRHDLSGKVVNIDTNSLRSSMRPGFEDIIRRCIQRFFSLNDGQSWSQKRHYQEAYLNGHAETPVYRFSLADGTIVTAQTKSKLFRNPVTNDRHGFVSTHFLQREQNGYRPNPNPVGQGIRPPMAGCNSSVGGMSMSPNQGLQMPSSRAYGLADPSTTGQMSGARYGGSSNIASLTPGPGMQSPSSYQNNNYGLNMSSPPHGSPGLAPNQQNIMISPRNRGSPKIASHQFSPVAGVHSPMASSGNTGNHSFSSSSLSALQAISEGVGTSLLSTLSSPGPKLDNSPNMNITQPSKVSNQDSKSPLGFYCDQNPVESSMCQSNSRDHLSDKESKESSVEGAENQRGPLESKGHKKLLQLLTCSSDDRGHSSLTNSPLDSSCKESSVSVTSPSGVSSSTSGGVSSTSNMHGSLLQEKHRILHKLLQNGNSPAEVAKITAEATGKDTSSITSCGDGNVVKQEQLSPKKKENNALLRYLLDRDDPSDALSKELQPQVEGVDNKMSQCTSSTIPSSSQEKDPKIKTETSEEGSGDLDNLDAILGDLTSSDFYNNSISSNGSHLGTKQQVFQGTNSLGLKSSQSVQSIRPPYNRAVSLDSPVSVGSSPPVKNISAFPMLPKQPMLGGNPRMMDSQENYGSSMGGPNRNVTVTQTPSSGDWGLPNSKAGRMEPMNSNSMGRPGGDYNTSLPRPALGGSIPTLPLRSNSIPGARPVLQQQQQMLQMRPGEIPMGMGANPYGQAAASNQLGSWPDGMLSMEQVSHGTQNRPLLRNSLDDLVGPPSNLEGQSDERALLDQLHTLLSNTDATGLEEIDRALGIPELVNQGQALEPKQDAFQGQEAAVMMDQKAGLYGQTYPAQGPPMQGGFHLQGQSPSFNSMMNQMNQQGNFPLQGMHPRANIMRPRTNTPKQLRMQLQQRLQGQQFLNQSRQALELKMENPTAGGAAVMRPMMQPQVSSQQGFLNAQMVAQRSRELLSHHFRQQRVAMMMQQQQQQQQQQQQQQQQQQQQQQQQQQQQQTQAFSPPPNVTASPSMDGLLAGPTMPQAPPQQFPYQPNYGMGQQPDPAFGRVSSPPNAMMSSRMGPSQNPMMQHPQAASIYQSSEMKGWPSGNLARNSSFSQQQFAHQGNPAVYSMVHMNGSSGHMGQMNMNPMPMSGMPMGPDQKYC
row,SMILES,inhibition
1,COc1ccc(-c2nc3c(c(SCC(=O)N4CCOCC4)n2)Cc2c(CO)cnc(C)c2O3)cc1,5.29% (inactive)
2,CCCNc1nc(OC(C(F)(F)F)C(F)(F)F)nc(OC(C(F)(F)F)C(F)(F)F)n1,7.26% (inactive)
3,O=C(NNC(=O)c1cccnc1SCc1cccc([N+](=O)[O-])c1)c1ccccn1,34.4% (inactive)
4,COc1cccc(NC(=O)CN(C)C(=O)/C=C/c2cn(-c3ccccc3)nc2-c2ccc(OC)c(OC)c2)c1,1.39% (inactive)
5,COc1ccc(S(=O)(=O)Nc2cc([N+](=O)[O-])ccc2OC)cc1,-7.49% (inactive)
6,CC#CC[N+](C)(C)CCCCCCCCCC,4.4% (inactive)
7,O=C(N/N=C/c1ccccc1O)c1ccncc1,14.8% (inactive)
8,C/C(=N\NC(=O)c1cc(-c2cccnc2)nc2ccccc12)c1ccc(O)cc1O,48.4% (active)
9,CCSc1nsc(NC(=O)Nc2cccc(F)c2)n1,13.2% (inactive)
10,Nc1[nH]nc2nc(-c3ccccc3)[nH]c(=O)c12,-11.1% (inactive)
11,Cc1nc2ccccn2c1-c1ccnn1S(=O)(=O)c1ccc(F)cc1,3.74% (inactive)
12,Cc1cc(NC2CCCCC2)nc(NCc2ccccc2)n1,18.8% (inactive)
13,CCCN1C(=O)c2ccccc2NC1c1ccc(Cl)c(Cl)c1 (stereo not given),17.8% (inactive)
14,C[C@H](NS(=O)(=O)c1ccc(Cl)cc1)C(=O)OCC(=O)NC(=O)Nc1ccc2c(c1)OCCO2,-39.7% (inactive)
15,Cc1ccc(NC(=O)C2c3ccccc3-c3ccccc32)cc1,9.64% (inactive)
16,O=C(COc1ccc(Cl)cc1)NCc1nnc(SCC(=O)NC2CCCCC2)o1,3.51% (inactive)
17,CSc1cccc(N/C(=N/S(=O)(=O)c2ccccc2)NN)c1,5.54% (inactive)
18,COc1cccc(-c2c(C(=O)N/N=C/c3ccncc3)nnn2-c2nonc2N)c1,3.64% (inactive)
19,Cc1cccc(NC(=O)c2cc(-c3ccccn3)nc3ccccc23)c1C,-9.5% (inactive)
20,Cc1cccc(NC(=O)c2cnn(C)c2)c1C,-2.28% (inactive)

row,SMILES,inhibition
1,C=CCSc1nc2ccccc2n1C(=O)/C=C/c1cc(OC)c(OC)c(OC)c1,-6.27% (inactive)
2,Cc1ccsc1/C=N/NC(=O)CNC(=O)c1ccccc1,-11.5% (inactive)
3,COc1ccc2nc(C(F)(F)Cl)c(C#N)c(N)c2c1,24% (inactive)
4,O=c1[nH]c(=O)n([C@H]2C[C@H](O)[C@@H](CO)O2)cc1Br,14.7% (inactive)
5,CC(C)CN=C(NS(=O)(=O)c1ccccc1)C(Cl)(Cl)Cl,24.3% (inactive)
6,O=C(OC1C2CCC1C1CN(CCc3ccccc3)CC12)c1ccccc1 (stereo not given),11.2% (inactive)
7,COc1cc2[nH]c3c(Cl)ncnc3c2cc1OC,32.2% (inactive)
8,CC[N+](CC)(CC)CCOc1ccc(/C=C/c2ccccc2)cc1,3.27% (inactive)
9,Cc1cc(C)nc(/N=C(\N)Nc2ccc(OCCC(C)C)cc2)n1,-1.86% (inactive)
10,COc1cccc2[nH]c(=O)c(-c3ccccc3)cc12,-103% (inactive)
11,Cc1ccc(C(=O)C[n+]2cc(-c3ccccc3)n3c2CCCCC3)cc1,6.68% (inactive)
12,CCN(c1ccccc1)S(=O)(=O)c1ccc(C(=O)Nc2nnc(-c3ccco3)o2)cc1,8.7% (inactive)
13,COc1cccc(/C=N/Nc2ncnc(Cl)c2N)c1O,78.1% (active)
14,CC(C)(CC(=O)O)CC(=O)Nc1ccc(Oc2ccc(C(C)(C)C)cc2)nc1,3.47% (inactive)
15,COc1ccc(N/N=C(/N=Nc2nc(C)cc(=O)[nH]2)c2ccccc2)cc1,46.6% (active)
16,COc1ccc(CNC(=O)[C@H](Cc2ccccc2)NC(=O)C2CCN(C(=O)[C@H](C)N)CC2)cc1,12.2% (inactive)
17,CCCCCc1ccc(OCCOCCn2c[n+](C)c3ccccc32)c(CCCCC)c1,25.3% (inactive)
18,Cc1ccc2c(c1)c(C)cc[n+]2Cc1ccccc1,10.7% (inactive)
19,Oc1c(CN2CCCCC2)cc(COCc2ccccc2)c2cccnc12,75.2% (active)
20,Nc1nc2c(F)cccc2s1,-3.71% (inactive)

# System: transactivating tegument protein VP16 (Human herpesvirus 1), Gal4-VP16 luciferase reporter
# Test: VP16 transactivation inhibitors, counter-screen for SRC3 inhibitor project, cell-based, luminescence, high throughput (AID 588794; in the data active = inhibition above about 30%)
# Settings: mammalian cells, VP16-driven luciferase reporter luminescence; at 3.6 µM; active compounds read high
row,SMILES,inhibition
1,COc1ccc(-c2nc3c(c(SCC(=O)N4CCOCC4)n2)Cc2c(CO)cnc(C)c2O3)cc1,-10.4% (inactive)
2,CCCNc1nc(OC(C(F)(F)F)C(F)(F)F)nc(OC(C(F)(F)F)C(F)(F)F)n1,-8.01% (inactive)
3,O=C(NNC(=O)c1cccnc1SCc1cccc([N+](=O)[O-])c1)c1ccccn1,30.1% (active)
4,COc1cccc(NC(=O)CN(C)C(=O)/C=C/c2cn(-c3ccccc3)nc2-c2ccc(OC)c(OC)c2)c1,-9.23% (inactive)
5,COc1ccc(S(=O)(=O)Nc2cc([N+](=O)[O-])ccc2OC)cc1,2.4% (inactive)
6,CC#CC[N+](C)(C)CCCCCCCCCC,16.9% (inactive)
7,O=C(N/N=C/c1ccccc1O)c1ccncc1,13.7% (inactive)
8,C/C(=N\NC(=O)c1cc(-c2cccnc2)nc2ccccc12)c1ccc(O)cc1O,29.9% (active)
9,CCSc1nsc(NC(=O)Nc2cccc(F)c2)n1,15.4% (inactive)
10,Nc1[nH]nc2nc(-c3ccccc3)[nH]c(=O)c12,-4.28% (inactive)
11,Cc1nc2ccccn2c1-c1ccnn1S(=O)(=O)c1ccc(F)cc1,12.3% (inactive)
12,Cc1cc(NC2CCCCC2)nc(NCc2ccccc2)n1,28.1% (inactive)
13,CCCN1C(=O)c2ccccc2NC1c1ccc(Cl)c(Cl)c1 (stereo not given),22.1% (inactive)
14,C[C@H](NS(=O)(=O)c1ccc(Cl)cc1)C(=O)OCC(=O)NC(=O)Nc1ccc2c(c1)OCCO2,-25.8% (inactive)
15,Cc1ccc(NC(=O)C2c3ccccc3-c3ccccc32)cc1,6.56% (inactive)
16,O=C(COc1ccc(Cl)cc1)NCc1nnc(SCC(=O)NC2CCCCC2)o1,3.49% (inactive)
17,CSc1cccc(N/C(=N/S(=O)(=O)c2ccccc2)NN)c1,0.02% (inactive)
18,COc1cccc(-c2c(C(=O)N/N=C/c3ccncc3)nnn2-c2nonc2N)c1,12.9% (inactive)
19,Cc1cccc(NC(=O)c2cc(-c3ccccn3)nc3ccccc23)c1C,8.29% (inactive)
20,Cc1cccc(NC(=O)c2cnn(C)c2)c1C,-8.45% (inactive)

row,SMILES,inhibition
1,C=CCSc1nc2ccccc2n1C(=O)/C=C/c1cc(OC)c(OC)c(OC)c1,-10.3% (inactive)
2,Cc1ccsc1/C=N/NC(=O)CNC(=O)c1ccccc1,-7.26% (inactive)
3,COc1ccc2nc(C(F)(F)Cl)c(C#N)c(N)c2c1,-0.89% (inactive)
4,O=c1[nH]c(=O)n([C@H]2C[C@H](O)[C@@H](CO)O2)cc1Br,16.2% (inactive)
5,CC(C)CN=C(NS(=O)(=O)c1ccccc1)C(Cl)(Cl)Cl,16.1% (inactive)
6,O=C(OC1C2CCC1C1CN(CCc3ccccc3)CC12)c1ccccc1 (stereo not given),18% (inactive)
7,COc1cc2[nH]c3c(Cl)ncnc3c2cc1OC,16.2% (inactive)
8,CC[N+](CC)(CC)CCOc1ccc(/C=C/c2ccccc2)cc1,5.91% (inactive)
9,Cc1cc(C)nc(/N=C(\N)Nc2ccc(OCCC(C)C)cc2)n1,23.4% (inactive)
10,COc1cccc2[nH]c(=O)c(-c3ccccc3)cc12,-36.1% (inactive)
11,Cc1ccc(C(=O)C[n+]2cc(-c3ccccc3)n3c2CCCCC3)cc1,22.9% (inactive)
12,CCN(c1ccccc1)S(=O)(=O)c1ccc(C(=O)Nc2nnc(-c3ccco3)o2)cc1,9.19% (inactive)
13,COc1cccc(/C=N/Nc2ncnc(Cl)c2N)c1O,71.7% (active)
14,CC(C)(CC(=O)O)CC(=O)Nc1ccc(Oc2ccc(C(C)(C)C)cc2)nc1,0.08% (inactive)
15,COc1ccc(N/N=C(/N=Nc2nc(C)cc(=O)[nH]2)c2ccccc2)cc1,30.7% (active)
16,COc1ccc(CNC(=O)[C@H](Cc2ccccc2)NC(=O)C2CCN(C(=O)[C@H](C)N)CC2)cc1,-2.01% (inactive)
17,CCCCCc1ccc(OCCOCCn2c[n+](C)c3ccccc32)c(CCCCC)c1,36.4% (active)
18,Cc1ccc2c(c1)c(C)cc[n+]2Cc1ccccc1,4.92% (inactive)
19,Oc1c(CN2CCCCC2)cc(COCc2ccccc2)c2cccnc12,66.7% (active)
20,Nc1nc2c(F)cccc2s1,0.2% (inactive)
